# In PubChem BioAssay (NCI):
# Compounds without any hit were thinned out: in the full panel of roughly 83,000, 20% have a hit.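 Assay: single dose, 48 h. Readout: percent growth (0 = no net growth; negative = cell death). Active: <10.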 A number with no mark means an inactive call. Activity calls are given as the source filed them.
# How the values were obtained:
# Assay in all cases: NCI-60 one-dose screen, 48 h (100 = growth as untreated, 0 = no growth, -100 = all killed)
# Details in all cases: 10 µM unless noted
# DU-145 prostate = system: DU-145 prostate
# K-562 leukemia = system: K-562 leukemia
# MALME-3M melanoma = system: MALME-3M melanoma
# MDA-MB-231 breast = system: MDA-MB-231 breast
# RXF 393 renal = system: RXF 393 renal
# SF-268 CNS = system: SF-268 CNS
# SF-295 CNS = system: SF-295 CNS
# SF-539 CNS = system: SF-539 CNS
# UACC-257 melanoma = system: UACC-257 melanoma
# M14 melanoma = system: M14 melanoma
Structure (SMILES),growth (DU-145 prostate),growth (K-562 leukemia),growth (MALME-3M melanoma),growth (MDA-MB-231 breast),growth (RXF 393 renal),growth (SF-268 CNS),growth (SF-295 CNS),growth (SF-539 CNS),growth (UACC-257 melanoma),growth (M14 melanoma)
CCOP(=O)(OCC)OC[C@]12CCC(C)(C)C[C@H]1C1=CC[C@@H]3[C@@]4(C)CC[C@H](OP(=O)(OCC)OCC)C(C)(C)[C@@H]4CC[C@@]3(C)[C@]1(C)CC2,83.1%,28.9%,62.6%,50.2%,74.9%,73.1%,51.8%,66.9%,55%,51.9%
CC(=O)c1cc(C(=O)N2c3ccccc3Sc3ccccc32)n2c1ccc1ccccc12,75%,23.6%,62%,97.4%,66.9%,67.5%,41%,69.1%,51.8%,40.8%
O=C(CSc1cc[n+](CCCCO)c2ccccc12)n1ccc2ccccc21,110%,98.2%,99.7%,88.2%,107%,109%,99.7%,99.2%,95.2%,96.6%
Cc1ccc(NC2=C(Cl)C(=O)c3nc(C)ccc3C2=O)c(C)c1,-1.93% (active),2.95% (active),13.9%,11.9%,31.1%,24.8%,-29.9% (active),-61.9% (active),-80.6% (active),-58.3% (active)
CNc1sc(S(=O)(=O)NC)nc1S(=O)(=O)c1ccc(C)cc1,107%,97.5%,110%,101%,108%,103%,93.6%,98.6%,100%,101%
O=C(N/N=C\c1ccc([N+](=O)[O-])cc1)c1ccc2nc(-c3ccc(Br)cc3)[nH]c2c1,28.2%,2.69% (active),6.94% (active),62.4%,11.5%,44.7%,25.1%,28.2%,18.2%,3.52% (active)
Cn1cc(-c2nnc(N)nc2-c2c[nH]c3ccc(Br)cc23)c2cc(Br)ccc21,109%,105%,108%,98.7%,93.1%,106%,100%,102%,108%,102%
CC1(C)CC[C@]23CC[C@]4(C)[C@H](CC[C@@H]5[C@@]6(C)CC[C@H](NCO)C(C)(C)[C@@H]6CC[C@]54C)[C@H]2[C@H]1OC3,14.8%,4.93% (active),93.5%,19.7%,56.3%,77%,59.6%,69%,103%,35.9%
Cn1cc(-c2cc3ncnc(Nc4ccc(NC(=O)Nc5cc(C(C)(C)C)on5)cc4)c3s2)cn1,47.8%,8.65% (active),17.3%,28%,-5.22% (active),45.5%,-37.8% (active),-47.8% (active),25.3%,11.6%
O=C(CSc1nc2ccccc2c(=O)n1-c1ccc(Cl)c(Cl)c1)Nc1ccc(S(=O)(=O)Nc2ccc(Cl)nn2)cc1,101%,96.5%,98.5%,90.8%,88.1%,100%,101%,90.7%,93.5%,86.2%
NC(=O)n1c(=O)n(-c2cccc(C(F)(F)F)c2)c(=O)c2cc(-c3ccc(F)cc3F)ccc21,23.3%,5.61% (active),-18.8% (active),-24% (active),-2.52% (active),16.6%,-10.1% (active),15.5%,-13.5% (active),11.1%
Oc1[nH]c2ccc(Cl)cc2c1N=Nc1nc(N=Nc2c(O)[nH]c3ccc(Cl)cc23)nc(N2CCOCC2)n1,88.4%,32.9%,56.4%,36.3%,13.7%,49.1%,45.7%,16%,82%,77.5%
COc1cc(-c2nc(-c3ccccc3)[nH]c2-c2ccnc(NCCCNS(=O)(=O)c3cccc(F)c3)n2)ccc1F,87.1%,63.6%,95.6%,94.3%,92.2%,89.1%,102%,98.6%,115%,93.3%
COc1ccc(C(=O)c2c(N)c(C#N)cn2-c2ccc(Cl)cc2Cl)cc1,110%,93.6%,96.9%,90.8%,97%,100%,98.8%,102%,98.2%,91.2%
CCCN1C=C/C(=C\C(=O)n2ccc3ccccc32)c2ccccc21,87.7%,56.9%,104%,76.2%,97.6%,96.4%,83.1%,88.2%,102%,95.4%
CC(=O)Nc1nc(C)c(-c2csc(Nc3ccccc3)n2)s1,30%,24.8%,13%,33%,6.02% (active),46.7%,11.9%,15.9%,50.7%,35.3%
O=C(COc1ccc(/C=C2\C(=O)Nc3ccc(F)cc32)cc1)Nc1ccccc1,104%,89.6%,102%,104%,120%,95.1%,105%,93.8%,104%,94.4%
CN1CCN(c2ccc(Nc3nc(NCCCNS(=O)(=O)c4ccc(Cl)cc4)c4sccc4n3)cc2)CC1,30.8%,12.5%,-88.4% (active),9.29% (active),-76.7% (active),5.08% (active),-68.5% (active),-85.3% (active),-80.2% (active),-60.4% (active)
CN1CCN(c2ccc(Nc3nc(NCCCNS(=O)(=O)c4ccccc4)c4sccc4n3)cc2)CC1,56.4%,16.7%,-42.8% (active),38.1%,-29.8% (active),64.2%,38.4%,-71.4% (active),-15.6% (active),-9.06% (active)
Cn1cc(-c2nc(N)nnc2-c2c[nH]c3ccc(Br)cc23)c2cc(F)ccc21,96.4%,56.4%,94.2%,90.2%,93.6%,86.9%,106%,95.1%,109%,102%
CNCCN(C)c1ccc(Nc2cc(NC3CC3)n3ncc(C#N)c3n2)cc1NC(C)=O,17.5%,10.7%,-5.08% (active),-6.44% (active),-24.5% (active),7.24% (active),12%,6.65% (active),8.4% (active),-20.6% (active)
Cc1ccc(S(=O)(=O)NCCCNc2nccc(-c3[nH]c(-c4ccccc4)nc3-c3ccc(F)c(O)c3)n2)cc1,98.6%,30.4%,2.9% (active),71.1%,97.9%,105%,94.9%,105%,23.8%,22.9%
Cc1ccc2c(n1)C(=O)C(Cl)=C(Nc1ccccc1C(=O)OC(C)(C)C)C2=O,-56.2% (active),-15.7% (active),-45.9% (active),55.5%,-81.7% (active),79.6%,91.8%,83.1%,-63.5% (active),-10.6% (active)
Fc1cccc(Cl)c1/C=N/Nc1nc(N/N=C/c2c(F)cccc2Cl)nc(N2CCCCC2)n1,61%,32.3%,-4.19% (active),42.1%,-3.38% (active),36.7%,2.57% (active),56.3%,11.7%,11.9%
O=c1c2cc(-c3ccc(F)cc3F)ccc2n(O)c(=O)n1-c1cccc(C(F)(F)F)c1,25.5%,3.41% (active),-12.2% (active),-10.3% (active),3.38% (active),17.4%,-11.2% (active),21.1%,-8.3% (active),17.6%
O=C1CSC(c2cn(-c3ccccc3)nc2-c2ccc(Cl)cc2)N1c1ccccc1 (stereo not given),115%,109%,115%,107%,126%,109%,99.5%,99%,102%,99.3%
